Assay results taken from PubChem BioAssay AID431 (Sanford-Burnham Center for Chemical Genomics, 2006).
Screen size: about 63,000 compounds; about 1,100 (1.7%) were called active.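 Rule for the calls: active = compounds whose percent cytotoxicity in the single-dose primary screen, scaled between solvent and toxic-drug controls, exceeds 50; inactive = the rest.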 For the sample, actives were picked, then their nearest neighbours and some compounds at random. Entries with a potency or affinity are not part of this list.

Assay: cytotoxicity in KRAS-transformed pancreatic duct cells, primary screen, cell-based, fluorescence, HTS (AID 431);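 note: 0% = DMSO solvent wells and 100% = doxorubicin-treated wells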
Conditions: HPDE-C7K KRASV12 cells, Alamar Blue viability, 48 h; at 10 µM; active compounds read high
With `COc1ccc(N/C=C2\CCOC2=O)cc1` the cytotoxicity was 43.6% (inactive).
For `Cc1cccc(N2CCN(C(=O)c3ccc(Cl)c(S(=O)(=O)NCc4ccco4)c3)CC2)c1C`, the cytotoxicity was 55.9% (active).
With `CCN(CC)CCN1C(=O)C(O)=C(C(=O)c2sc(C)nc2C)C1c1cccnc1` (stereo not given) the cytotoxicity was -8.8% (inactive).
In the case of `CCOc1ccc(NC(=O)CCS(=O)(=O)c2ccc3c(c2)CCCN3C(C)=O)cc1`, the cytotoxicity is reported as -19.8% (inactive).
In the case of `COCCN1Cc2cccc(C(=O)Nc3cccc(OC)c3)c2C1=O`, the cytotoxicity is reported as -3.5% (inactive).
In the case of `Cc1nn2c(-c3ccc(Cl)cc3Cl)nnc2s1`, the cytotoxicity is reported as -0.2% (inactive).
In the case of `COC(=O)c1c(-c2cccs2)csc1NC(=O)CN1CCOCC1`, the cytotoxicity is reported as 4.8% (inactive).
In the case of `CCOC(=O)c1c(NC(=O)CSc2n[nH]c(N)n2)sc(CC)c1C`, the cytotoxicity is reported as 0% (inactive).
With `CCCOc1ccccc1C1CC(=O)NC2=C1C(=O)CCC2` (stereo not given) the cytotoxicity was 36.3% (inactive).
With `Cc1ccc(NC(=O)c2cc(NC(=O)c3ccco3)ccc2N2CCCCC2)cc1` the cytotoxicity was 19.3% (inactive).
In the case of `O=C(CSc1c2c(nc3ccc(Cl)cc13)CCCC2)N1CCN(C(=O)c2ccco2)CC1`, the cytotoxicity is reported as 105% (active).
With `c1coc(-c2nnc(SCc3cn4ccccc4n3)o2)c1` the cytotoxicity was -5.9% (inactive).
For `Cc1ccc(Cl)c(Nc2ccccc2C(=O)O)c1Cl`, the cytotoxicity was 67.9% (active).
For `CN(C)CCCNC(=O)CCC1CCCCC1`, the cytotoxicity was 1.5% (inactive).
In the case of `CC(=O)Oc1c(S(=O)(=O)c2ccc(C)cc2)c(C)nn1C(C)(C)C`, the cytotoxicity is reported as 3.3% (inactive).
In the case of `OCCN1CCN(c2nc(-c3ccccc3)c3cc(Cl)ccc3n2)CC1`, the cytotoxicity is reported as 130% (active).
With `COC(=O)c1ccsc1NC(=O)C1COc2ccccc2O1` (stereo not given) the cytotoxicity was 4.6% (inactive).
In the case of `CCOC(=O)C1CCCN(Cc2ccccc2F)C1` (stereo not given), the cytotoxicity is reported as 4.8% (inactive).
With `CC(=O)Nc1cc(-c2nn3c(C)nnc3s2)ccc1C` the cytotoxicity was 6.7% (inactive).
For `O=C(c1ccc(Cl)cc1)N1CCCOC1`, the cytotoxicity was 0.8% (inactive).
In the case of `CCCCOC(=O)CSc1nc(N)c(C#N)c(-c2ccc(OCC)cc2)c1C#N`, the cytotoxicity is reported as 17% (inactive).
For `Cc1nc(N2CCc3ccccc3C2)[nH]c(=O)c1CCC(C)C`, the cytotoxicity was 8.4% (inactive).
With `CCCCOc1cc(C)nc(NCc2ccccc2)n1` the cytotoxicity was -11.6% (inactive).
In the case of `O=C(c1cc(Cl)ccc1Cl)N1CCN(c2ccccn2)CC1`, the cytotoxicity is reported as 1.5% (inactive).
For `COc1cc(S(=O)(=O)N2CCC(N3CCCCC3)CC2)ccc1-n1cnnn1`, the cytotoxicity was 12.7% (inactive).
With `O=C1C(C=NCCCn2ccnc2)=C(O)c2ccccc21` the cytotoxicity was 1% (inactive).
With `COC(=O)COc1ccc(S(=O)(=O)NCCC2=CCCCC2)cc1C` the cytotoxicity was -19.8% (inactive).
In the case of `CC1CCN(C(=O)c2ccc(COc3ccccc3Cl)o2)CC1`, the cytotoxicity is reported as -8.5% (inactive).
In the case of `CCOC(=O)c1[nH]c2ccc(C)cc2c1N=CN(CC)CC`, the cytotoxicity is reported as 4.8% (inactive).
In the case of `CC(C)Cn1c(N)c(C(=O)NCc2cccs2)c2nc3ccccc3nc21`, the cytotoxicity is reported as 92.2% (active).
In the case of `CCOC(=O)Cn1c(C)c(C#N)c2ccccc21`, the cytotoxicity is reported as 8.1% (inactive).
With `CCc1noc(C)c1C(=O)Nc1sc(C(=O)N(C)C)c(C)c1C(=O)OC` the cytotoxicity was 2.3% (inactive).
In the case of `Cc1ccc(C2N(c3cccc(Cl)c3)C(=O)C3CCCN32)o1` (stereo not given), the cytotoxicity is reported as -0.1% (inactive).
In the case of `CCOc1ccc(-c2n[nH]c(C)c2Oc2ccc(OC)cc2)c(O)c1`, the cytotoxicity is reported as 16% (inactive).
In the case of `CC(=O)OC[C@H]1O[C@@H](n2ccc(=O)[nH]c2=S)C(OC(C)=O)C1OC(C)=O` (stereo not given in full), the cytotoxicity is reported as 4.5% (inactive).
In the case of `Cc1nonc1NC(=O)CSc1nc2cc(Cl)ccc2c2c1CCCC2`, the cytotoxicity is reported as 36.2% (inactive).
For `COc1ccc(S(=O)(=O)NC2CCCC2)cc1Br`, the cytotoxicity was 8.9% (inactive).
For `COc1cccc(-c2nc(NC(C)(C)C)c3ccccc3n2)c1O`, the cytotoxicity was 20.9% (inactive).
For `CCOC(=O)N1CCC(=C2c3ccc(Cl)cc3CCc3cccnc32)CC1`, the cytotoxicity was 90.6% (active).
In the case of `Cn1cc(Cl)c(C(=O)Nc2cccc(Cl)c2Cl)n1`, the cytotoxicity is reported as -18.7% (inactive).
With `CC1(C)CC(=O)C2=C(C1)NC(SCC(=O)Nc1ccccc1)=C(C#N)C21CCCCC1` the cytotoxicity was -9.5% (inactive).
For `CCOC(=O)c1c(C)n(C)c2cc(Br)c(C(=O)OC)cc12`, the cytotoxicity was 5.9% (inactive).
With `O=C(CCN1CCc2ccccc2C1)Nc1ccc2c(c1)OCO2` the cytotoxicity was -0.3% (inactive).
In the case of `CCOc1ccc(-n2c(=O)cc(N3CCN(c4ccccc4)CC3)[nH]c2=O)cc1`, the cytotoxicity is reported as 7.9% (inactive).
For `COc1cccc(S(=O)(=O)Nc2ccc(C(=O)NCc3ccco3)cc2)c1`, the cytotoxicity was -28.4% (inactive).
In the case of `O=C(Oc1ccc2c(c1)OCO2)c1cccs1`, the cytotoxicity is reported as -6% (inactive).
For `CCCNC(=O)c1[nH]c(C)c(C(C)=O)c1C`, the cytotoxicity was 7.9% (inactive).
In the case of `CC(=O)C1=C(O)C(=O)N(CCN2CCOCC2)C1c1ccc(N(C)C)cc1` (stereo not given), the cytotoxicity is reported as -11.6% (inactive).
In the case of `Cn1nnnc1Sc1ncnc2scc(-c3ccccc3)c12`, the cytotoxicity is reported as 11.1% (inactive).
In the case of `Cc1ccc(C2c3c(oc4cc(C)c(C)cc4c3=O)C(=O)N2CCCN2CCOCC2)cc1` (stereo not given), the cytotoxicity is reported as -5.4% (inactive).
In the case of `COCCNC(=O)c1cc2cc(Br)cc(OC)c2oc1=O`, the cytotoxicity is reported as 0.9% (inactive).
For `COC(=O)/C(=C1/Oc2cc(C)oc(=O)c2S1)C(F)(F)F`, the cytotoxicity was 70.4% (active).
In the case of `CCOC(=O)c1ccc(N=c2sc(C(=O)OC)cc(=O)n2C2CC2)cc1`, the cytotoxicity is reported as 14.1% (inactive).
For `Cc1cccn2c(=O)c3cc(C(=O)NCCN4CCOCC4)c(=N)n(CCc4ccccc4)c3nc12`, the cytotoxicity was 10.9% (inactive).
With `C=CCn1cnc2c(c1=O)c1nc3ccccc3nc1n2/N=C/c1ccccn1` the cytotoxicity was -21.9% (inactive).
With `COc1ccccc1N1CC(O)=C(c2nc3ccccc3c(=O)[nH]2)C1=N` the cytotoxicity was 26.5% (inactive).
For `COc1cc(-c2c(C#N)c(N)nc3c2CCCC3)ccc1O`, the cytotoxicity was -23.5% (inactive).
In the case of `O=C(Nc1c(C(=O)NCc2ccco2)cnn1-c1ccccc1)c1cccc(F)c1`, the cytotoxicity is reported as 7.2% (inactive).
With `C=CCn1c(N)c(C(=O)OC(C)(C)C)c2nc3ccccc3nc21` the cytotoxicity was 62.9% (active).
With `Cc1ccc(OCc2nc(-c3ccccn3)no2)c(Br)c1` the cytotoxicity was 26.3% (inactive).
With `N#Cc1c(-c2ccco2)nc(SCC(=O)Nc2cccc(Cl)c2)[nH]c1=O` the cytotoxicity was 17.5% (inactive).
With `COc1ccc(-c2cc(C(F)F)n3ncc(C(=O)NCCCN4CCCC4=O)c3n2)cc1` the cytotoxicity was -8.7% (inactive).
With `CCN1CCN(c2ncc3c(n2)CC(c2ccc(OC)c(OC)c2)CC3=O)CC1` (stereo not given) the cytotoxicity was 14.6% (inactive).
For `C=CCSC1=N/C(=C\c2cc(OC)c3c(c2)OCO3)C(=O)S1`, the cytotoxicity was 16.5% (inactive).
In the case of `O=C(NC1CCCCCC1)c1c(O)c2ccccc2[nH]c1=O`, the cytotoxicity is reported as -13.7% (inactive).
For `CCOC(=O)N1CCN(C(=O)CCc2nc3sc4c(c3c(=O)[nH]2)CCCC4)CC1`, the cytotoxicity was 4.1% (inactive).
In the case of `COC(=O)c1ccccc1NC(=O)CN1CCC(n2nnc3cc(C)ccc32)CC1`, the cytotoxicity is reported as 7.1% (inactive).
In the case of `COc1ccc(-n2nnnc2SCC(=O)Nc2cccc(NC(C)=O)c2)cc1OC`, the cytotoxicity is reported as 11.1% (inactive).
In the case of `Clc1ccc(-c2ccc(-c3nn4c(-c5ccco5)nnc4s3)o2)cc1`, the cytotoxicity is reported as -10% (inactive).
In the case of `O=C(Cn1cc2c(n1)CCCC2)Nc1ccccc1Cl`, the cytotoxicity is reported as -7.1% (inactive).
In the case of `CCc1nnc(NC(=O)CSc2nnc(-c3ccoc3C)n2-c2ccc(C)cc2)s1`, the cytotoxicity is reported as -6.5% (inactive).
For `COc1cc(-c2nnc3sc(-c4ccncc4)nn23)cc(OC)c1OC`, the cytotoxicity was -1.5% (inactive).
With `COc1ccc(CCNC(=O)CSc2nnnn2-c2ccccc2OC)cc1OC` the cytotoxicity was 6.4% (inactive).
In the case of `CC1CCc2nn(CC(=O)N3CCCCCC3)cc2C1` (stereo not given), the cytotoxicity is reported as 2.2% (inactive).
In the case of `c1coc(-c2nc(-c3ccco3)c(-c3ccco3)nc2-c2ccco2)c1`, the cytotoxicity is reported as -1.8% (inactive).
For `COC(=O)c1ccccc1NC(=O)CSc1nc(-c2ccco2)cc(C(F)(F)F)n1`, the cytotoxicity was 51.7% (active).
In the case of `COCCOC(=O)c1[nH]c2c(c1C)C(=O)CC(c1cc(OC)ccc1OC)C2` (stereo not given), the cytotoxicity is reported as -6.8% (inactive).
In the case of `CNc1nc(C)c(C(=O)OCc2ccccc2)s1`, the cytotoxicity is reported as -0.8% (inactive).
In the case of `CN(C)c1nc(N)nc(CSc2nnnn2C)n1`, the cytotoxicity is reported as 8.9% (inactive).
For `CC(=O)Nc1ccc(NC(=O)c2ccccc2F)cc1`, the cytotoxicity was 8.8% (inactive).
In the case of `CC1(C)Cc2c(C#N)c(N3CCOCC3)nc(Cc3ccccc3)c2CO1`, the cytotoxicity is reported as 40% (inactive).
In the case of `Cc1ccc(OCCN2CCN(C(=O)CCC(=O)Nc3nnc(C(C)C)s3)CC2)cc1`, the cytotoxicity is reported as 14.3% (inactive).
For `CCSc1nc2c(c(=O)n(C)c(=O)n2C)n1Cc1ccc(Cl)cc1`, the cytotoxicity was 1.1% (inactive).
With `C/C(Cl)=C\CNC(C)c1ccccc1` (stereo not given) the cytotoxicity was -6.7% (inactive).
In the case of `O=C(Nc1ccccc1Cl)c1c(F)c(F)c(F)c(F)c1F`, the cytotoxicity is reported as 0.3% (inactive).
With `O=C(Nc1cc(C(F)(F)F)ccc1N1CCOCC1)c1ccco1` the cytotoxicity was -2.4% (inactive).
In the case of `O=c1c2ccccc2c(/C=N/c2ncn[nH]2)c(O)n1Cc1ccccc1`, the cytotoxicity is reported as 17.3% (inactive).
In the case of `CC(C)OCCCNC(=O)c1ccc(NC(=O)C2CCCO2)cc1` (stereo not given), the cytotoxicity is reported as -5.7% (inactive).
For `O=S(=O)(O)c1nc2ccccc2n1CCOc1ccccc1`, the cytotoxicity was 5.6% (inactive).
In the case of `CCOC(=O)N1CCN(C(=O)c2ccccc2CCc2ccccc2)CC1`, the cytotoxicity is reported as 12.2% (inactive).
With `COc1ccccc1-c1nnc2n1N=C(c1ccc(O)c(O)c1)CS2` the cytotoxicity was 54.8% (active).
In the case of `O=C(CCN1CCCC1Cc1ccccc1)c1ccc2c(c1)OCCO2` (stereo not given), the cytotoxicity is reported as -15.3% (inactive).
For `CC(CC1C(C#N)=C(N)OC2=C1C(=O)CCC2)c1ccccc1` (stereo not given), the cytotoxicity was -2.7% (inactive).
With `Cc1cc(C)cc(NC(=O)CSc2nc3c(c(=O)n2C)SC(C)C3)c1` (stereo not given) the cytotoxicity was -5.2% (inactive).
In the case of `COc1ccc2c(c1OC)C(=O)N1c3ccccc3C(=O)N(c3ccccc3F)C21` (stereo not given), the cytotoxicity is reported as 53.2% (active).
With `CN(C)c1ccc(-c2nn3c(-c4cccnc4)nnc3s2)cc1` the cytotoxicity was -11.9% (inactive).
With `CC1=C(C)C(=O)NC(Nc2nc(C)c3cc(C)cc(C)c3n2)N1` (stereo not given) the cytotoxicity was 90.8% (active).
For `CCOC(=O)c1nc2ccccc2s1`, the cytotoxicity was -9.2% (inactive).
In the case of `CCNC(=O)C1CC(=O)N(Cc2ccc3c(c2)OCO3)C(=Nc2ccc(F)cc2)S1` (stereo not given), the cytotoxicity is reported as 62.1% (active).
With `CCN(CC)c1ccc(NC(=O)c2cnc3ccccn3c2=O)c(C)c1` the cytotoxicity was 3.9% (inactive).
